# Laboratory results taken from ChEMBL document CHEMBL3988442, “University of Dundee, Small-Polar-MMV Screening Library” (2021).
# Target: T1, Methionyl-tRNA synthetase, putative (Leishmania donovani (strain BPK282A1)) (UniProt E9BF75)
# T1 sequence (whole entry): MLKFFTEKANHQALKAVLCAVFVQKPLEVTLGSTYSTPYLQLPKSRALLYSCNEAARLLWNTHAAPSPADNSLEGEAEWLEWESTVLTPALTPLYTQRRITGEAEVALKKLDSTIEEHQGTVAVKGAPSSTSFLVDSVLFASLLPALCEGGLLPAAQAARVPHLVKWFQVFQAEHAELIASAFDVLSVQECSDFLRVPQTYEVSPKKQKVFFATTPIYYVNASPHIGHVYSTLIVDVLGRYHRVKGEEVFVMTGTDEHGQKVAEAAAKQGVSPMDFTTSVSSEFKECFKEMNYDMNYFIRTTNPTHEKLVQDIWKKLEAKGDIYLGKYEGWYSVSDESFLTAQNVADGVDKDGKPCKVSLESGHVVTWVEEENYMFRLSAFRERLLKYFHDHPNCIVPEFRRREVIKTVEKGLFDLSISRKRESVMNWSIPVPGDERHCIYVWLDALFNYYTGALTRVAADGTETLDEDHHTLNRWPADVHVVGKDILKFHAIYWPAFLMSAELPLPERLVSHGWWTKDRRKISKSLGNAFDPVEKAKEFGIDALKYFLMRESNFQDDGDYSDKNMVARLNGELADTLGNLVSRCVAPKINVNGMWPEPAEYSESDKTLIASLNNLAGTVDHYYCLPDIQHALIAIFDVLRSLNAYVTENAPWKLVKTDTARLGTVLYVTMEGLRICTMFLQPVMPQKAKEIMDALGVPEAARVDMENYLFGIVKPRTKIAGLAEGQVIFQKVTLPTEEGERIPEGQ
# Assay: Leishmania donovani Methionine tRNA synthetase (LdMetRS):v7. Dose response assay
# Assay type: functional
# Design: conc 80 nM, time 150 minutes
smiles,measurement,setting,value
COCCCNc1nc(Nc2ccc(F)c(F)c2)nc2c1cnn2C,PXC50,"BOTTOM 8.707474288, HILLSLOPE 1.018785888, MAX_EFFECT 82.18527316, TOP 91.55126405",4.89
same,PXC50,"BOTTOM 8.755992534, HILLSLOPE 0.77848464, MAX_EFFECT 80.25751073, TOP 100.0",4.77
same,PXC50,"BOTTOM -0.585436575, HILLSLOPE 0.774777818, MAX_EFFECT 86.07350097, TOP 105.947702",4.83
NS(=O)(=O)c1cc(C(=O)O)cnc1Nc1cccc(C(F)(F)F)c1,PXC50,MAX_EFFECT 5.660377358,< 4
same,PXC50,MAX_EFFECT 10.0877193,< 4
same,PXC50,MAX_EFFECT 16.28498728,< 4
COc1ccc(Oc2nccc3occc23)cc1CN1CCCC1,PXC50,"BOTTOM 5.268776127, HILLSLOPE 1.354854137, MAX_EFFECT 57.61821366, TOP 100.0",4.06
same,PXC50,"BOTTOM -7.168939731, HILLSLOPE 0.901042745, MAX_EFFECT 51.70068027, TOP 100.0",4.08
same,PXC50,"BOTTOM -7.793188509, HILLSLOPE 1.286586052, MAX_EFFECT 52.89855072, TOP 100.0",4.09
CN(C)c1nc(N(C)C)c2cnn(C)c2n1,PXC50,MAX_EFFECT 10.25145068,< 4
same,PXC50,MAX_EFFECT 21.69421488,< 4
same,PXC50,MAX_EFFECT 22.46696035,< 4
COc1ccccc1CN1CCC(c2nn(CCN)c3nccnc23)C1 (stereo unspecified),PXC50,"BOTTOM 6.910506635, HILLSLOPE 2.152998005, MAX_EFFECT 63.75838926, TOP 91.48778108",4.15
same,PXC50,"BOTTOM -1.343168311, HILLSLOPE 1.212343279, MAX_EFFECT 59.72222222, TOP 92.89137202",4.23
same,PXC50,"BOTTOM -1.505582699, HILLSLOPE 1.035538343, MAX_EFFECT 55.28596187, TOP 100.0",4.07
CNS(=O)(=O)c1cccnc1Nc1cccc(C(F)(F)F)c1,PXC50,MAX_EFFECT 3.524229075,< 4
same,PXC50,MAX_EFFECT 5.165289256,< 4
same,PXC50,MAX_EFFECT 6.451612903,< 4
Cn1ccnc1CN(CCO)C(=O)C1CCN(C(=O)C2CC2)CC1,PXC50,MAX_EFFECT 3.401360544,< 4
same,PXC50,MAX_EFFECT 4.347826087,< 4
same,PXC50,MAX_EFFECT 10.33274956,< 4
CCc1[nH]c2c(CNc3nc(C)cc(NC)n3)cc(C)cc2c1C,PXC50,"BOTTOM 0.67274626, HILLSLOPE 1.539733885, MAX_EFFECT 72.46376812, TOP 100.0",4.25
same,PXC50,"BOTTOM -0.906983609, HILLSLOPE 1.456210781, MAX_EFFECT 70.06802721, TOP 103.3868667",4.22
same,PXC50,MAX_EFFECT 28.19614711,< 4
Cn1ncc2c(NCCO)nc(Nc3ccc(O)cc3)nc21,PXC50,MAX_EFFECT 7.728337237,< 4
same,PXC50,MAX_EFFECT 8.34914611,< 4
same,PXC50,MAX_EFFECT 13.02428256,< 4
CN(CCO)c1nc(Nc2ccc(F)c(F)c2)nc2c1cnn2C,PXC50,"BOTTOM 0.0, HILLSLOPE 0.946216108, MAX_EFFECT 71.34724858, TOP 77.67704584",5.71
same,PXC50,"BOTTOM 6.419914674, HILLSLOPE 1.323004722, MAX_EFFECT 73.51598174, TOP 75.78870148",5.35
same,PXC50,"BOTTOM 11.43918674, HILLSLOPE 1.794336173, MAX_EFFECT 61.32075472, TOP 56.10925087",5.63
O=C1NCC(c2ccc(F)cc2)Cc2[nH]c(CCN3CCCC3)nc21 (stereo unspecified),PXC50,"BOTTOM 0.586623965, HILLSLOPE 0.960788857, MAX_EFFECT 61.0738255, TOP 100.0",4.15
same,PXC50,"BOTTOM 2.860481636, HILLSLOPE 1.198642369, MAX_EFFECT 65.27777778, TOP 100.0",4.21
same,PXC50,"BOTTOM -5.455719139, HILLSLOPE 0.971400426, MAX_EFFECT 59.44540728, TOP 100.0",4.18
OCCNc1nc(Nc2cccc(C(F)(F)F)c2)nc2ccsc12,PXC50,MAX_EFFECT 27.65957447,< 4
same,PXC50,MAX_EFFECT 37.44493392,< 4
same,PXC50,MAX_EFFECT 44.00826446,< 4
Cn1ncc2c(NCCO)nc(Nc3ccccc3S(N)(=O)=O)nc21,PXC50,MAX_EFFECT 2.127659574,< 4
same,PXC50,MAX_EFFECT 3.652968037,< 4
same,PXC50,MAX_EFFECT 13.39622642,< 4
Cn1ncc2c(NCCn3cccn3)nc(Nc3ccc(F)c(F)c3)nc21,PXC50,MAX_EFFECT 33.72921615,< 4
same,PXC50,MAX_EFFECT 37.33905579,< 4
same,PXC50,MAX_EFFECT 41.9729207,< 4
O=C(CCNC(=O)c1ccccc1F)NCCNc1cccnc1,PXC50,MAX_EFFECT 3.623188406,< 4
same,PXC50,MAX_EFFECT 4.761904762,< 4
same,PXC50,MAX_EFFECT 5.779334501,< 4
Cn1ncc2c(NC3CCCCC3O)nc(Nc3ccc(F)c(F)c3)nc21 (stereo unspecified),PXC50,"BOTTOM -1.097292769, HILLSLOPE 1.183920675, MAX_EFFECT 57.48218527, TOP 58.96974935",5.31
same,PXC50,"BOTTOM -1.326166196, HILLSLOPE 1.398612708, MAX_EFFECT 60.37735849, TOP 61.95804926",5.4
same,PXC50,"BOTTOM -2.072986449, HILLSLOPE 1.170002512, MAX_EFFECT 60.08583691, TOP 62.14142479",5.35
NC(=O)c1cccnc1Nc1cccc(S(N)(=O)=O)c1,PXC50,MAX_EFFECT 5.69259962,< 4
same,PXC50,MAX_EFFECT 12.33480176,< 4
same,PXC50,MAX_EFFECT 15.08264463,< 4
